Our source for the Potency and activity change, negative = cytotoxicity values is PubChem BioAssay (Tox21).

Several values for one entry are separate records, joined by “and”; a condition that tells them apart may be missing. Equal entries are not always repeated. Inconclusive results are not listed. Where a call stands in place of a potency, no number is given. Activity calls are given as the source filed them. Calls follow the shape of the full dose curve.
Potency is read from the fitted curve at half-maximal effect.

The experiment can be described thus: p53 small molecule agonists, cell-based qHTS assay with rat liver microsomes: qHTS cell viability counter screen (AID 1963580). Also: nearly all actives have a fitted effect of over 45% in size. As to conditions: p53RE-bla HCT-116 + rat microsomes, ATP viability, 16 h; series mostly up to 66 µM. An excerpt:
National Center for Advancing Translational Sciences [NCATS]
Division of Preclinical Innovation [DPI]
U.S. Environmental Protection Agency [EPA]
National Institutes of Environmental Health Sciences [NIEHS]
National Toxicology Program [NTP]
U.S. Food and Drug Administration [FDA]
p53, a tumor suppressor protein, is activated following cellular insult, including DNA damage and other cellular stresses. The activation of p53 regulates cell fate by inducing DNA repair, cell cycle arrest, apoptosis, or cellular senescence. The activation of p53, therefore, is a good indicator of DNA damage and other cellular stresses. The CellSensor p53RE-bla HCT-116 cell line contains a stably integrated beta-lactamase reporter gene under control of the p53 response elements. The activation of the reporter gene under culture conditions can be detected by fluorescence intensity. This cell line was used to screen the Tox21 10K compound library in the condition of presence of rat liver microsomes and to identify agonists that activate the p53 signaling pathway after in vitro metabolic activation (Ooka et al., Archive of Toxicology 96:1975-1987, 2022). The cytotoxicity of the Tox21 compound library against the p53 RE-bla HCT-116 cell line was tested in parallel by measuring the intra cellular ATP content in the same wells.
Tox21 Assay Protocol Summary:
The p53RE-bla cells were dispensed at 4,000cells/3ul/well in 1536-well black-clear bottom plates. After the assay plates were incubated at 37 C, 5% CO2 incubator for 5 hours, 23 nL of compounds dissolved in DMSO, positive controls or DMSO only was transferred to the assay plate. Following compound addition, 3 uL of rat liver microsomes (Molecular Toxicology, Boone, NC) at final concentration of 0.5 mg/mL and 1uL of B-Nicotinamide adenine dinucleotide 2'-phosphate (NADPH) at final concentration of 0.5 mg/mL were transferred to the assay plate. The plates were incubated at 37 C for 16 hours. 1 uL of LiveBLAzer detection mixture was added to each well and the plates were incubated at room temperature in the dark for 2 h. Fluorescence intensity at 460 and 530 nm emission and 405 nm excitation were measured by an Envision plate reader. For cell viability readout that measures cytotoxicity, 4 ul/well of CellTiter-Glo reagent was added into the assay plates using a Flying Reagent Dispenser. After 30 min incubation at room temperature, the luminescence intensity in the plates was measured using a ViewLux plate reader.
For the compound `CC(=O)NC1(c2cccc(F)c2)CCN(CC[C@@]2(c3ccc(Cl)c(Cl)c3)CN(c3ccccc3)C(=O)CO2)CC1`, the Potency result was “inactive”.

In the case of `Cc1cccc(OCCOc2cccc(C)c2)c1`, the Potency result is “inactive”.

As to `CC(C)NCC(O)c1cc(O)cc(O)c1` (stereo not given), the Potency entry was “inactive”.

Take `CC1=NN(c2ccc(S(=O)(=O)O)cc2)C(=O)C1N=Nc1ccccc1` (stereo not given): the Potency result is “inactive”.

On to `O=C=NCC1CCCC(CN=C=O)C1` (stereo not given), for which the Potency result is “inactive”.

In the case of `CC/C=C\CCCCCO`, the Potency entry was “inactive”.

For the compound `CCCCCCCCNC(C)C(O)c1ccc(SC(C)C)cc1` (stereo not given), the Potency was 19.9 µM (active).

In the case of `CCCCN(CCO)CCCC`, the Potency entry was “inactive”.

`CC(CN(C)C)CN1c2ccccc2CCc2ccccc21` (stereo not given): the Potency result is “inactive”.

For `Cc1nccn1-c1ccc(Sc2cccc(C3(C(N)=O)CCOCC3)c2)cc1`, the Potency result was “inactive”.

`Clc1nc2ccccc2nc1Cl`: the Potency result is “inactive”.

Turning to `CCc1ccc(C)cc1`, the Potency entry was “inactive”.

Take `CC1=Nc2ccc3ccccc3c2C1(C)C`: the Potency entry is “inactive”.

On to `CCOC(=O)CC(=O)c1ccccc1`, for which the Potency entry is “inactive”.

As to `CCCCCCCCCC(C)C=O` (stereo not given), the Potency result is “inactive”.

Consider `CC(C)(C)CC(C)(C)N`, for which the Potency entry was “inactive”.

With `CCCC/C=C/CCCCO`, the Potency result was “inactive”.

Regarding `O=C1C=CC(=O)N1`, the Potency is 29.6 µM (active).

With `C#C[C@]1(O)CC[C@H]2[C@@H]3CCc4cc(OC5CCCC5)ccc4[C@H]3CC[C@@]21C`, the Potency entry is “inactive”.

On to `Cc1ccc(C(C)C)cc2c(C)ccc1-2`, for which the Potency entry was “inactive”.

Take `CC(C)CO`: the Potency entry is “inactive”.

Consider `C(=C(c1ccccc1)c1ccccc1)c1ccccc1`, for which the Potency result was “inactive”.

Regarding `CNCC[C@@H](Oc1ccccc1C)c1ccccc1`, the Potency result was “inactive”.

For the compound `CC(C)CC(C)(C)C`, the Potency entry is “inactive”.

In the case of `CC(=O)OCC(=O)NCCCOc1cccc(CN2CCCCC2)c1`, the Potency entry was “inactive”.

As to `CN(C)[C@@H](CCOc1cccc2ccccc12)c1ccccc1`, the Potency result is “inactive”.

Regarding `CCCCCCCCCCCCCCCCCC[N+](C)(C)Cc1ccccc1`, the Potency was 46.2 µM (active).

Consider `Cc1cc(O)c2c(O)c3c(O)cccc3cc2c1`, for which the Potency result is “inactive”.

In the case of `CCN(CC)CCCC(C)Nc1ccnc2cc(Cl)ccc12` (stereo not given), the activity change, negative = cytotoxicity is 0.0381% [at 5.99 µM] (inactive) and -13.2% [at 13.5 µM] (inactive).

On to `C=COCCOCCOC=C`, for which the Potency entry is “inactive”.

Regarding `Cc1c(Nc2ncccc2C(=O)O)cccc1C(F)(F)F`, the Potency entry was “inactive”.

Consider `O=C1NC(=O)c2cccc3cccc1c23`, for which the Potency result is “inactive”.

For `CC1=C(O)C(=O)CO1`, the Potency result was “inactive”.

Consider `Nc1ccccc1Nc1ccccc1`, for which the Potency result was “inactive”.

On to `O[C@@H](c1cc(C(F)(F)F)nc2c(C(F)(F)F)cccc12)[C@H]1CCCCN1`, for which the Potency entry was “inactive”.

Turning to `COc1cc(S(=O)(=O)Nc2ccccc2)c(OC)cc1N`, the Potency result was “inactive”.

Consider `CCC(=O)/C=C/c1ccc(OC)cc1`, for which the Potency result is “inactive”.

Turning to `C[C@@H]1C[C@H]2[C@@H]3CCC4=CC(=O)C=C[C@]4(C)[C@@]3(F)[C@@H](O)C[C@]2(C)[C@@]1(O)C(=O)COC(=O)c1ccncc1`, the Potency result was “inactive”.

Take `O=C(c1ccc(F)cc1)C1CCN(CCn2c(=S)[nH]c3ccccc3c2=O)CC1`: the Potency result was “inactive”.

For `COc1ccnc2c1CCCCC2S(=O)c1nc2ccccc2[nH]1` (stereo not given), the Potency entry is “inactive”.
